Source: PubChem
A selection: hits, their analogues and other compounds. The true share with any hit is near 9.2%.
SMN2 splice up – qHTS Assay for Enhancers of SMN2 Splice Variant Expression; HEK293 SMN2-luciferase splicing reporter, luminescence, 30-36 h; Potency, µM (top dose mostly 46.1 µM), without a hit: at the highest dose activity change, positive = activation, hits mostly activators; 2.8% of 210,000 active; AID 1458, 2008; note: % of control where 0% means no effect; nearly all actives have a fitted effect of over 55% in size
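HEK293 cells carry an SMN2 minigene-luciferase reporter in which exon 7 inclusion puts luciferase in frame. Cells were seeded at 2000 cells/well, attached for 10-12 hours, then exposed to compounds for 30-36 hours at 37C before ONE-Glo luminescence.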
ELG1 repair inh – qHTS screen for small molecules that inhibit ELG1-dependent DNA repair in human embryonic kidney (HEK293T) cells expressing luciferase-tagged ELG1 | HEK293T ELG1-luciferase reporter, luminescence, 16 h; DNA damage induced by 5-fluorouridine | 2.3% of 330,000 active | Potency, µM (highest dose often 46.1 µM), inactives show at the highest dose activity change, negative = inhibition, hits mostly inhibitors; note: % is set by controls: 0 for no effect and ±100 for the full control effect; nearly all actives have a fitted effect of over 55% in size
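In this reporter screen, reduction of luminescence relative to DMSO vehicle indicated activity. Compounds and 5-fluorouridine were added together to 2,000 cells per well, incubated for 16 hr at 37 °C, then developed with ONE-Glo.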
Rab9 prom act – qHTS Assay for Rab9 Promoter Activators; Huh7 Rab9 promoter-luciferase reporter, luminescence, 24 h; Potency, µM (titrated, usually from 9.22 µM), without a hit: at the highest dose activation, negative = inhibition, most hits filed as activators; 2.8% of 320,000 active; AID 485297, 2010; note: % of control where 0% means no effect; nearly all actives have a fitted effect of over 60% in size
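Luminescence from Amplite-detected luciferase (10 minutes, ambient) reports Rab9 promoter activation. Before that, stable Rab9-luciferase Huh7 cells (1500/well, reduced-serum OP-MEM I plus 10% FBS) were exposed to compound for 24 hours at 37C.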
FLuc counter – qHTS profiling assay for firefly luciferase inhibitor/activator using purifed enzyme and Km concentrations of substrates (counterscreen for miR-21 project). purified FLuc, Km substrates, luminescence inhibition. Luciferin 4-monooxygenase (Photinus pyralis), P08659. Potency, µM (highest dose often 57.5 µM), for inactives: at the top dose activity change, negative = inhibition, usual class: inhibitors. 6.9% of 360,000 active;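 note: plate controls were vehicle for no effect and reference inhibitor for full effect; nearly all actives have a fitted effect of over 55% in size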
Target sequence (P08659 whole entry, looked up): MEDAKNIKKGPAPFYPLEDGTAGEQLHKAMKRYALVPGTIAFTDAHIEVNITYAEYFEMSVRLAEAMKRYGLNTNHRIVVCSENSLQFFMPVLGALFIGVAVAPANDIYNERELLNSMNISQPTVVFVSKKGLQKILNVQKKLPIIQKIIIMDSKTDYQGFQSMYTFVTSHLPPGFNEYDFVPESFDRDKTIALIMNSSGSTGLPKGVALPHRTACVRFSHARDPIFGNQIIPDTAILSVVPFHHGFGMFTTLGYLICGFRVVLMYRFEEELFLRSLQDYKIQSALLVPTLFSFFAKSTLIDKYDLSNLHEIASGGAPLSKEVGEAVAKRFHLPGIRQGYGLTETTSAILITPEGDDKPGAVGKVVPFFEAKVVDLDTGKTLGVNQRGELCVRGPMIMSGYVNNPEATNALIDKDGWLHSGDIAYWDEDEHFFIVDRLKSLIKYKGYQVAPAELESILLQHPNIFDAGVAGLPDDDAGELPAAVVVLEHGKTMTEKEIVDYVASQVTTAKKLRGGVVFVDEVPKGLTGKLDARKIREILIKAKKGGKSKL
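Biochemical qHTS of compounds, final roughly 60 µM downward over six points, against 10 nM purified firefly luciferase using Km concentrations of substrates (10 uM D-luciferin, 10 uM ATP) in Tris acetate pH 7.5 buffer; luminescence output.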
NPC1 prom act – qHTS Assay for NPC1 Promoter Activators | Huh7 NPC1 promoter luciferase reporter, 24 h | 2.4% of 320,000 active | Potency, µM (highest dose often 9.22 µM), inactives show at the top dose activation, most hits filed as activators; note: % of control where 0% means no effect; nearly all actives have a fitted effect of over 60% in size
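Cells: Huh7 expressing luciferase under the NPC1 promoter, 1500/well. Seeded 2 h, compound added, incubated 24 h at 37 °C. Luciferase reagent, 10 min ambient, then luminescence.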
ELG1 genotoxic – qHTS screen for small molecules that induce genotoxicity in human embryonic kidney (HEK293T) cells expressing luciferase-tagged ELG1. Potency, µM (top dose mostly 46 µM), for the others: top-dose activity change, positive = activation, hits mostly activators. 1.3% of 330,000 active. AID 504466, 2011. HEK293T ELG1-luciferase reporter, luminescence, 16 h; note: % of control where 0% means no effect; nearly all actives have a fitted effect of over 60% in size
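Step 1: seed 2,000 HEK293T ELG1-luciferase cells per well. Step 2: add compound or DMSO, incubate 16 hr at 37 °C. Step 3: ONE-Glo, 30 min at room temperature, read luminescence.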
Active calls of the source: *; ? = inconclusive; · = no result given; [ ] = another dose, or the depositor's remark. Calls come from the whole dose curve; as a rule, active = well fitted curve in the direction sought with a large enough effect; inconclusive = small, poorly fitted or top-dose-only effect, or another doubt; inactive = no such curve, though single readings can be large; an effect the other way counts as inactive or inconclusive. Potency is the fitted concentration of half-maximal effect.

SMILES | SMN2 splice up | ELG1 repair inh | Rab9 prom act | FLuc counter | NPC1 prom act | ELG1 genotoxic
Cc1ccc(SCCN2CCN(CCc3ccccc3)CCC2=O)cc1 | · | 10.8% | -3.4% | -1.6% | -3.1% | 1.3%
C/C(=N\NC(=O)C1(C)CC1(Br)Br)c1ccc(NC(=O)C2CCC2)cc1 (stereo not drawn) | -14.2% | 6.51µM* | 0.6% | 2.8% | -3.7% | -4.2%
CCOC(=O)C1CCN(CCC(=O)Nc2ccc(C)cc2)CC1 | -3.8% | 3.5% | 0.2% | 0.8% | -0.3% | -1.8%
CN(C)/C=C/C(=O)c1cnc(-c2ccccn2)s1 | 11.2µM* | ? | 1.58µM* | ? | 3.16µM* | 25.3%
COc1ccc(C(=O)Nc2ccc3c(c2)N(C2CCCC2)C(=O)c2ccccc2S3)cc1OC | · | · | · | 3.8% | · | ·
Cc1ccccc1-c1cn(-c2ccccc2)c(=S)[nH]1 | · | -0.2% | -2.3% | -2.8% | 0.7% | 6.3%
Nc1ccc(-c2ccc(C(=O)O)s2)cn1 | 13.7% | ? | 1.5% | 19µM* | 8.3% | 2.4%
COc1ccc(CCNC(=O)CCCCn2c(=O)c3ccccc3n(CC(=O)Nc3ccccc3C)c2=O)cc1OC | -2.3% | · | · | -0.8% | · | ·
CC(C)Oc1ccc(CNC(=O)c2cc(S(=O)(=O)N3CCOCC3)cn2C)cc1 | · | 13.0% | -6.7% | 1.7% | 0.7% | 1.6%
CCCN1Cc2cccc(C(=O)Nc3ccc4c(c3)OCCO4)c2C1=O | -0.8% | -4.2% | 9.7% | 15.1µM* | -3.1% | 4.5%
Cc1ccc(CCNC(=O)CCn2nc(-c3ccc(Cl)cc3)ccc2=O)cc1 | · | · | · | 0.1% | · | ·
COc1ccc(NC(=O)Cn2c(SCc3ccc(C)cc3)nc3cccnc32)c(OC)c1 | · | · | · | 1.9µM* | · | ·
CCOC(=O)CC1COCCN1C(=O)c1ccc2oc(Cc3ccccc3)nc2c1 (stereo not drawn) | · | ? | 3.16µM* | 12µM* | ? | ?
Cc1ccc(OCC(=O)Nc2ccc(S(=O)(=O)Nc3cc(C)on3)cc2)c(Br)c1 | -2.7% | · | · | 21.3µM* | · | ·
CCOC(=O)Cc1c(C)nc2c(-c3ccc(Cl)cc3)c(C)[nH]n2c1=O | -4.8% | -4.4% | -10.5% | 0.1% | 4.7% | -10.3%
NC(=O)C1CCN(c2nc(-c3cc4ccccc4o3)cs2)CC1 | · | ? | ? | 10.7µM* | ? | 4.2%
O=C(c1ccco1)N1CCN(C(=S)Nc2ccc(F)c(Cl)c2)CC1 | · | 2.1% | 5.1% | 6.1% | -2.1% | -0.7%
Cc1nc(-c2ccc(NC(=O)CC(C)C)cc2)cs1 | 11.2µM* | ? | 3.16µM* | 7.57µM* | 2.82µM* | ?
CCOc1ccc(NC(=O)CC2C(=O)N(c3cccc(C)c3)C(=O)N2Cc2cccnc2)cc1 (stereo not drawn) | · | · | · | 4.0% | · | ·
CCn1ccnc1CN1CCc2c([nH]c3ccccc23)C1CC(C)C (stereo not drawn) | · | 23.1µM* | -0.1% | -5.9% | -0.5% | -5.8%
COCCNC(=O)C(=O)Nc1cccc(Br)c1 | -12.8% | ? | 3.5% | -0.8% | 2.9% | ?
Cc1cccc(NC(=O)Cn2cc(C(=O)c3ccco3)c3ccccc32)c1C | -23.5% | · | · | -8.7% | · | ·
Cc1ccc(-n2c(C)c([N+](=O)[O-])c3ccc(O)cc32)cc1 | · | ? | 0.4% | -2.9% | -4.3% | -9.5%
CCC1CCCCN1C(=O)c1cc(-c2ccc(Cl)c(Cl)c2)on1 (stereo not drawn) | 48.4% | ? | ? | 19µM* | ? | ?
CC(C)Oc1ccc(C(=O)Nc2ccc(C(F)(F)F)n(C)c2=O)cc1 | -2.3% | ? | 9.6% | 19µM* | 2.2% | 2.6%
